We go through 22 compounds from PubChem BioAssay (NCATS).

Each structure is given as a SMILES string. Values without a mark were called inactive. Records with an inconclusive call do not appear. The source made the active and inactive calls. Unless noted, the call rests on the fitted dose curve; in most records, active means well fitted inhibition curve with a large enough effect; inconclusive means small, poorly fitted or top-dose-only effect; inactive means flat fitted curve, though single readings scatter. Where only a bound is given, the exact number is not on record here.

Chain of DNA dC->dU-editing enzyme APOBEC-3G (Homo sapiens) (Q9HC16 whole entry, looked up): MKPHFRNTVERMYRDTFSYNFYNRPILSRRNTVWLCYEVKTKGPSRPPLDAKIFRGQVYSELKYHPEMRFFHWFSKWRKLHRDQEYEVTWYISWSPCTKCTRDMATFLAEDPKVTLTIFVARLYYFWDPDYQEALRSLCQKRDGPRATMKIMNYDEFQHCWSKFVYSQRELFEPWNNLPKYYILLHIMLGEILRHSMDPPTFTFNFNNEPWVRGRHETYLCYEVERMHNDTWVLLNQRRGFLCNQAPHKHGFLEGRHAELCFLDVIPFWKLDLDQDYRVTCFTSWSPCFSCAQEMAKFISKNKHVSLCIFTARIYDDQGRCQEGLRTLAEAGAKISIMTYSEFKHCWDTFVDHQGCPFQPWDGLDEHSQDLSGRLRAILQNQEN
Chain of Glucocorticoid receptor (Homo sapiens) (P04150 whole entry, looked up, the tested form may be a part): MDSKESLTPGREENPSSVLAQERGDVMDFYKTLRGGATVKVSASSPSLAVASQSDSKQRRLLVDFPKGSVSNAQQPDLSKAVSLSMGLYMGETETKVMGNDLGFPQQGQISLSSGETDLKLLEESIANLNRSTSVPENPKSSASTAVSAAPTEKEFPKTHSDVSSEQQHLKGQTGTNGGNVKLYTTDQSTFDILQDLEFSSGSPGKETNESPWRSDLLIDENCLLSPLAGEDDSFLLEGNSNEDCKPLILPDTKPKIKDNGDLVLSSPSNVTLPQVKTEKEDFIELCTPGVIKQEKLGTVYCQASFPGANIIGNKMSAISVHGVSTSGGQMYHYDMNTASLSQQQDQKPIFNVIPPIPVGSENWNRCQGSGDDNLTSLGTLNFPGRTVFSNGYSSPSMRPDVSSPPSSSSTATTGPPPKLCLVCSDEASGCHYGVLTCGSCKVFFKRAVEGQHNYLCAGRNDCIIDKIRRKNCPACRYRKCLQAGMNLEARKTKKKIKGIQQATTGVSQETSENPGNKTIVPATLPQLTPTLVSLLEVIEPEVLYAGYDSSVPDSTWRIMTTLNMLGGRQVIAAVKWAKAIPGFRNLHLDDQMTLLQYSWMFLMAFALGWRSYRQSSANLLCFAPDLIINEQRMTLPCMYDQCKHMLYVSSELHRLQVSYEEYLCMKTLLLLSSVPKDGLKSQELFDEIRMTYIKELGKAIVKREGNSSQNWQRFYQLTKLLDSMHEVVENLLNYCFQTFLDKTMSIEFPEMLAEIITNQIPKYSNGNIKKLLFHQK
Chain of 3',5'-cyclic-AMP phosphodiesterase 4B (Homo sapiens) (Q07343 whole entry, looked up): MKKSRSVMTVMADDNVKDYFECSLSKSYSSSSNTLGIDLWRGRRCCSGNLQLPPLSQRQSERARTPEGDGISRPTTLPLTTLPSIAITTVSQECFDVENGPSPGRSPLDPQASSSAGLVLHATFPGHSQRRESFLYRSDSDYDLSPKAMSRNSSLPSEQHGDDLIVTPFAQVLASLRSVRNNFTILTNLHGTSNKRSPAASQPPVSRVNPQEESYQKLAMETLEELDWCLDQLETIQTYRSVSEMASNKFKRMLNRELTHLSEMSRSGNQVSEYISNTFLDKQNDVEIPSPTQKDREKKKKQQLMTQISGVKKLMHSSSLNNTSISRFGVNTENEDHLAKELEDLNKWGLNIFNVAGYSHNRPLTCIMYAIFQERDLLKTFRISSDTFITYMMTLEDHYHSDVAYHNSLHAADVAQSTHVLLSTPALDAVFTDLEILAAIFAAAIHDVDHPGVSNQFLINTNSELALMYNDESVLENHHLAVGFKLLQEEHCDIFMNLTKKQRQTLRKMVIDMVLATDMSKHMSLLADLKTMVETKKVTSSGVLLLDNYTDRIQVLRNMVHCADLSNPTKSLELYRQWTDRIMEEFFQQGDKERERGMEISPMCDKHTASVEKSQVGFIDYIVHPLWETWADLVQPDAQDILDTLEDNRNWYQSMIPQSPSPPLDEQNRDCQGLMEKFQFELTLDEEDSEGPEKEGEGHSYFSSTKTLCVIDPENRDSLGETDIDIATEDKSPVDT

The first test addresses Glucocorticoid receptor (Homo sapiens) (UniProt P04150). Put plainly: GR-EFC Redistribution (AID 451; calls by dose curve; further: potency means the concentration at half of the fitted maximal effect). Conditions: CHO-K1 GR-EFC translocation, beta-gal luminescence, 2 h. In outline: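 Translocation of GR-ED fusion to nuclear EA restores b-gal, read by luminescence after 1 h room-temperature detection. Engineered CHO-K1 biosensor cells, 1,000/well, exposed 2 h at 37 C to titrations up to 46 uM final.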
On to `C=CCN1C[C@H](C)N([C@H](c2ccc(C(=O)N(CC)CC)cc2)c2cccc(O)c2)C[C@H]1C`, for which the Potency is greater than 46 µM.
Same read-out and setting: the same measure for `CCCCCCC[n+]1ccc(-c2cc[n+](CCCCCCC)cc2)cc1`: greater than 46 µM.
Consider `CNc1ccc2oc(C[C@H]3O[C@]4(CC[C@H]3C)O[C@H]([C@H](C)C(=O)c3ccc[nH]3)[C@H](C)C[C@H]4C)nc2c1C(=O)O`, for which the Potency is greater than 46 µM.

The next test addresses Mitogen-activated protein kinase 10 (Mus musculus) (UniProt Q61831). The experiment in a line: JNK3 AlphaScreen Assay (AID 530; active means well fitted curve in either direction with a large enough effect, not every such curve was filed as active;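 further: kinase came from lysate of stimulated human HepG2 cells; signal reports phosphorylation of biotinylated GST-cJun 1-79 at Ser73 with 10 µM ATP; on the % scale 0 is the no-effect control and ±100 the full control effect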). Conditions: JNK3 lysate, c-Jun phosphorylation; series mostly up to 57.1 µM; activity change, negative = inhibition: at the top concentration. In outline:
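Kinase buffer: 20 mM Tris-HCl pH 7.6, 10 mM MgCl2, 1 mM DTT, 0.1 mM Na3VO4, 0.01% Tween-20; ATP 10 uM. Substrate biotin-GST-cJun(1-79), enzyme from activated HepG2 lysates. Detection by Ser73 phospho-antibody AlphaScreen.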
(Bead proximity is the source of the signal in Alpha formats.)
`C[C@H]1C[C@H](C)C(=O)[C@@H]([C@H](O)CC2CC(=O)NC(=O)C2)C1`: the compound was classed as inactive.
Take `C=CCN1C[C@H](C)N([C@H](c2ccc(C(=O)N(CC)CC)cc2)c2cccc(O)c2)C[C@H]1C`: the “activity change, negative = inhibition” value was 0.233%.
The same measure, in the same setting: the same measure for `CNc1ccc2oc(C[C@H]3O[C@]4(CC[C@H]3C)O[C@H]([C@H](C)C(=O)c3ccc[nH]3)[C@H](C)C[C@H]4C)nc2c1C(=O)O`: -7.92%.

The target in another test is 3',5'-cyclic-AMP phosphodiesterase 4B (Homo sapiens) (UniProt Q07343). The experiment in a line: qHTS Assay for Inhibitors of PDE-IV (AID 607; active means well fitted activation curve with a large enough effect in the main read-out, with a control signal flat, not every such curve was filed as active; further: % of control where 0% means no effect). The conditions noted are these: HEK293 ACTOne CNG channel cells, membrane potential fluorescence; series mostly up to 22.9 µM; activation (PDE inhibition): at the top concentration. The method in brief:
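Cell-based read-out of cAMP via a modified cyclic nucleotide-gated channel and membrane potential dye (535/590 nm) in HEK293 cells expressing PDE4 endogenously. Compounds tested up to 22.9 uM final; 100 uM RO 20-1724 reference.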
A general note: qHTS replaces the single test concentration by a dilution series.
On to `C[C@H]1C[C@H](C)C(=O)[C@@H]([C@H](O)CC2CC(=O)NC(=O)C2)C1`, for which the “activation (PDE inhibition)” value was -22.1%.
Still for that read-out and setting: with `C=CCN1C[C@H](C)N([C@H](c2ccc(C(=O)N(CC)CC)cc2)c2cccc(O)c2)C[C@H]1C` the figure was -18.5%.
`CCCCCCC[n+]1ccc(-c2cc[n+](CCCCCCC)cc2)cc1`: the “activation (PDE inhibition)” value was -16.2%.

Another test has as its target DNA dC->dU-editing enzyme APOBEC-3G (Homo sapiens) (UniProt Q9HC16). Put plainly: qHTS for inhibitors of Vif-A3G interactions: Validation (AID 588379). Further: 0% is about no effect. Conditions: Vif-A3G protein interaction assay; series mostly up to 46.1 µM; activity change, negative = inhibition: at the top concentration. The method in brief: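 Yellow fluorescence (Ex 488, Em 500-530) of Vif-coexpressing HeLa A3G-eYFP cells, scanned by Acumen cytometer, reports blocked A3G degradation. Cells plated at 700/well overnight at 37 deg C before compound addition, then a further overnight compound incubation at 37 deg C.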
`C[C@H]1C[C@H](C)C(=O)[C@@H]([C@H](O)CC2CC(=O)NC(=O)C2)C1`: the “activity change, negative = inhibition” value is -5.31%.
On to `CCCCCCC[n+]1ccc(-c2cc[n+](CCCCCCC)cc2)cc1`, for which the “activity change, negative = inhibition” value was 3.7%.
For `CNc1ccc2oc(C[C@H]3O[C@]4(CC[C@H]3C)O[C@H]([C@H](C)C(=O)c3ccc[nH]3)[C@H](C)C[C@H]4C)nc2c1C(=O)O`, the “activity change, negative = inhibition” value was 2.16%.

For the next test, the system named is Zika virus NS2B-NS3 protease. Put plainly: Primary screen GU AMC qHTS for Zika virus inhibitors (AID 1347154). Further: nearly all actives have a fitted effect of over 70% in size. Further: potency means the concentration at half of the fitted maximal effect.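 On activity change, negative = inhibition: 0% = no-inhibitor control and -100% = no-enzyme control.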 Conditions: Zika NS2B-NS3 unlinked protease, AMC fluorogenic substrate; series mostly up to 54.1 µM; activity change, negative = inhibition: at the top concentration. The method in brief:
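Fluorogenic AMC-substrate cleavage by noncovalent NS2B-NS3 protease complex (25 nM, pH 8.0 Tris buffer with Tween 20) followed for 15 minutes at room temperature (~20% conversion). Percent inhibition from ex340/em450 signal change, fitted by 4-parameter Hill equation.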
Turning to `CN(C(=O)Cc1ccc(Cl)c(Cl)c1)C(CN1CCCC1)c1cccc(N=C=S)c1` (configuration not stated), the “activity change, negative = inhibition” value was -3.31%.
`CC1=C2CC3C(CC=C4C[C@@H](O)CC[C@@]43C)[C@@H]2CC[C@]12O[C@@H]1C[C@H](C)CN[C@H]1[C@H]2C` (some centres not stated): the “activity change, negative = inhibition” value is 9.04%.
Still for that read-out and setting: with `CC1CCC2C(C)C(=O)OC3O[C@]4(C)CCC1[C@@]32OO4` (some centres not stated) the figure was 16.2%; with `CC(C)C[C@H](NC(=O)[C@H](Cc1ccccc1)NC(=O)CNC(=O)[C@@H](NC(=O)[C@@H](N)Cc1ccc(O)cc1)[C@H](C)O)C(=O)N[C@H](C(=O)O)[C@H](C)O`, 4.9% [at 6.83 µM].
For `O=C(NC1CCCCC1)c1cn(CCN2CCOCC2)c2cc(Cl)ccc2c1=O`, the “activity change, negative = inhibition” value is 6.39%.
As for `C[C@H]1C[C@H](C)C(=O)[C@@H]([C@H](O)CC2CC(=O)NC(=O)C2)C1`, the “activity change, negative = inhibition” value is -13%.
The same measure, in the same setting: with `Nc1ncnc2c1ncn2[C@@H]1O[C@H](COP(=O)(O)CP(=O)(O)O)[C@@H](O)[C@H]1O` the figure was 1.57%; with `CO[C@@H]1C[C@@H](C[C@H]2CC[C@H](C)[C@@H]([C@@H](C)C(=O)O)O2)O[C@]2(O[C@](C)([C@H]3CC[C@@](C)(C4OC([C@H]5O[C@@](O)(CO)[C@H](C)C[C@@H]5C)C[C@@H]4C)O3)C[C@H]2C)[C@@H]1C` (some centres not stated), 13.2% [at 25.8 µM].
Still for that read-out and setting: the same measure for `CC(C)[C@H](NC(=O)[C@H](CCC(=O)O)NC(=O)[C@H](Cc1ccccc1)NC(=O)[C@H](C)NC(=O)[C@@H](N)Cc1ccc(O)cc1)C(=O)N[C@H](C(=O)NCC(N)=O)C(C)C`: 2.64% [at 6.83 µM]; for `CCCCC/C=C\C[C@@H](/C=C/C=C\C/C=C\CCCC(=O)O)OO`: 11.4% [at 0.59 µM].
As to `CCCCC[C@@H](/C=C/C=C\CCCCCCCC(=O)O)OO`, the activity change, negative = inhibition is 3.22% [at 0.59 µM].
Consider `COc1ccc2c(c1O)-c1cc(O)cc3c1[C@@H](C2)N(C)CC3`, for which the Potency was 29.9 µM (active).
As for `C=CCN1C[C@H](C)N([C@H](c2ccc(C(=O)N(CC)CC)cc2)c2cccc(O)c2)C[C@H]1C`, the “activity change, negative = inhibition” value is -0.212%.
The same measure, in the same setting: with `NCC(CS(=O)(=O)O)c1ccc(Cl)cc1` (configuration not stated) the figure was 12.7%; with `CCCC[C@@H](C)[C@@H](OC(=O)C[C@@H](CC(=O)O)C(=O)O)[C@H](C[C@@H](C)C[C@H](O)CCCC[C@@H](O)C[C@H](O)[C@H](C)N)OC(=O)C[C@H](CC(=O)O)C(=O)O`, -3.71% [at 25.8 µM]; with `N#Cc1c(Oc2cccc(OS(=O)(=O)CCCC(F)(F)F)c2)cccc1C(F)(F)F`, 1.77%.
Still for that read-out and setting: the same measure for `C[C@]12CCC3C(CC[C@H]4C[C@H](O)CC[C@]34C)[C@@H]1CC[C@@H]2C(=O)CO` (some centres not stated): -0.808%; for `O[C@@H]1CCCC[C@@H]1N1CCC(c2ccccc2)CC1`: -2.76%; for `CCOC(=O)CN1C(=O)CC(C[C@@H](O)C2C[C@@H](C)C[C@H](C)C2=O)CC1=O` (some centres not stated): -4.64%.
Consider `CC[C@H](C)[C@H](NC(=O)[C@H](CCCN=C(N)N)NC(=O)[C@H](CCCN=C(N)N)NC(=O)[C@H](CC(C)C)NC(=O)[C@H](Cc1ccccc1)NC(=O)CNC(=O)CNC(=O)[C@@H](N)Cc1ccc(O)cc1)C(=O)N[C@@H](CCCN=C(N)N)C(=O)N1CCC[C@H]1C(=O)N[C@@H](CCCCN)C(=O)N[C@@H](CC(C)C)C(=O)N[C@@H](CCCCN)C(=O)O`, for which the activity change, negative = inhibition was 3.59% [at 6.83 µM].
